Source: PubChem BioAssay (NCI)
This is part of a sample that, as a whole, favours compounds with a hit. Of some 83,000 tested, about 20% had one in any assay.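 Results are percent growth after 48 hours of single-concentration exposure. 100 means growth as in untreated cells, lower positive values show inhibition; negative values down to -100 show cell death.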 Activity calls are given as the source filed them.

Each compound was assayed on U251 CNS (assay: NCI-60 one-dose screen, 48 h (100 = growth as untreated, 0 = no growth, -100 = all killed)). Details: 10 µM unless noted.
Protocol: Growth inhibition of the U251 human tumor cell line is measured as a screen for anti-cancer activity. Cells are grown in 96 well plates and exposed to the test compound for 48 hours. Compounds are tested at a single concentration, which is 10^-5 M for most compounds. The reported endpoint is percent growth (GI% or GIPRCNT), where numbers from 0 - 100% represent growth inhibition, and numbers from -100% - 0 represent cell death. For example, a value of 40 represents 60% growth inhibition. A value of 0 means no net growth occurred over the course of the experiment. A value of -40 indicates 40% of cells at the beginning of the experiment died by the end of the experiment. A value of -100 means all cells are dead at the end of the experiment.
NCI-60 Human Tumor Cell Lines Screen was performed using the standard one-dose NCI protocol, which is described in more detail at https://dtp.cancer.gov/discovery_development/nci-60/default.htm.
Compounds with GIPRCNT values below 10 were considered active. Activity score was based on GIPRCNT using the following formula: […]
Score is 0 for GIPRCNT values of 100 or above, 50 for GIPRCNT values of 0, and 100 for GIPRCNT values of -100.

Compound | growth
NCCNc1nc(-c2ccccc2)nc2nc(-c3ccccc3)oc12 | 70.3% (inactive)
COc1ccc2nc(-c3cc(-c4cc(OC)c(OC)c(OC)c4)n[nH]3)[nH]c2c1 | 39.3% (inactive)
O=C(/C(=C(\C(=O)c1ccccc1)c1ccccc1)c1ccccc1)c1ccccc1 | 47.3% (inactive)
COC1=C(Br)C(=O)C(OC)=C(Br)C1=O | 104% (inactive)
O=C(/C=C\c1ccc2c(c1)OCO2)/C=C/c1ccc2c(c1)OCO2 | 19.4% (inactive)
CCSc1sc(-c2ccc(C)cc2)nc1[P+](c1ccccc1)(c1ccccc1)c1ccccc1 | 9.48% (active)
CN(CSc1ccc(Cl)cc1)c1ccc(CSc2ccc(Cl)cc2)cc1 | 53.6% (inactive)
O=C1C(=O)c2ccccc2C(O)=C1CCCc1ccc(C2CCCCC2)cc1 | 45.4% (inactive)
NC(=O)[C@@H]1CC2CCC1C2 (stereo not given in full) | 96.3% (inactive)
C=C(C)[C@@H]1CC[C@]2(C(=O)N3CCN(CC)CC3)CC[C@]3(C)[C@H](CC[C@@H]4[C@@](C)(CCC(=O)N5CCN(CC)CC5)[C@H](C(=C)C)CC[C@]43C)[C@@H]12 | 40.6% (inactive)
O=C1C=Cc2ncccc2C1=O | 42.2% (inactive)
Nc1ncnc2nc(Br)[nH]c12 | 89.4% (inactive)
CCCCC(=O)OC1CCCCC1C (stereo not given) | 85.6% (inactive)
CC/C=C\C[C@H]1CC=C2C(=O)C=C[C@@H]2CC=CCCCC(=O)O[C@@H](CCCCC)CC=C2C(=O)C=C[C@@H]2CC=CCCCC(=O)O[C@@H](CCCCC)CC=C2C(=O)C=C[C@@H]2CC=CCCCC(=O)O[C@@H](CCCCC)CC=C2C(=O)C=C[C@@H]2CC=CCCCC(=O)O1 | -45.8% [7.9 µM] (active)
Cc1ccc2c(c1)c1nc3cc(C)c(C)cc3nc1n2CCN(C)C | 23.7% (inactive)
C[N+](C)(CCCCCC[N+](C)(C)C1c2ccccc2-c2ccccc21)C1c2ccccc2-c2ccccc21 | 96.4% (inactive)
Nc1c(C(=O)Nc2cccc(Cl)c2)sc2ncc(Cl)cc12 | 10.6% (inactive)
COc1ccc(/C=C/C(=O)c2ccc([N+](=O)[O-])cc2)cc1 | 97.5% (inactive)
Cc1cc(N2CCOCC2)nc(N(CCCNc2ccnc3cc(Cl)ccc23)Cc2ccco2)n1 | 25.4% (inactive)
Oc1cc(/C=C/c2nc(N3CCOCC3)c3cc(Cl)c(Cl)cc3n2)cc(O)c1O | 102% (inactive)

Compound | growth
COc1cccc(-c2nn(-c3ccccc3)cc2-c2ccnc(NCCNS(=O)(=O)c3cccc(F)c3)c2)c1 | 27% (inactive)
COc1ccc(/C=C/C(=O)NCCO)cc1 | 94.8% (inactive)
Nc1c(C(=O)Nc2c(Cl)cccc2Cl)sc2nc3c(cc12)CCCC3 | 74.1% (inactive)
Brc1ccc(Cn2nnnc2-c2ccn(-c3ccccc3)n2)cc1 | 75.7% (inactive)
O=C(N/N=C\c1ccccc1O)C1CC1 | 103% (inactive)
Cc1ccc(Sc2sc(-c3ccccc3)nc2[P+](c2ccccc2)(c2ccccc2)c2ccccc2)cc1 | 13.8% (inactive)
C=C1CC[C@@H](C(=O)OC)Cc2nc(C)ccc21 | 103% (inactive)
C=C(C)[C@@H]1CC[C@]2(C=NCCCNCCCCNCCCN)CC[C@]3(C)[C@H](CC[C@@H]4[C@@]5(C)CCCNC(C)(C)[C@@H]5CC[C@]43C)[C@@H]12 | 91.6% (inactive)
NCCn1cc(-c2nc(-c3c[nH]c4ncccc34)cs2)c2cc(F)ccc21 | 84.1% (inactive)
COc1ccc(/C=C(\C#N)c2cc3ccccc3n2C(C)=O)cc1 | 87.1% (inactive)
CC(=O)n1c(/C(C#N)=C/c2ccc(N(C)C)cc2)cc2ccccc21 | 36.4% (inactive)
Cc1csc(-c2ccc3c(c2)COC3(CCCN(C)C)c2ccc(F)cc2)c1 (stereo not given) | -45.1% (active)
C#Cc1cc2c(N)c(C(=O)c3cc(OC)c(OC)c(OC)c3)[nH]c2cc1OC | 34% (inactive)
COc1cccc(-c2nn(-c3ccccc3)cc2-c2ccnc(NCCNS(=O)(=O)c3ccc(C(F)(F)F)cc3)c2)c1 | 15.4% (inactive)
CC1(C)NC2=C(C(Nc3cccnc3)N1)C(c1ccc([N+](=O)[O-])cc1)C(C(=O)c1ccc(N=[N+]=[N-])cc1)O2 (stereo not given) | 101% (inactive)
O=C(N/N=C\c1c(O)ccc2ccccc12)C1CC1 | 35.6% (inactive)
Cc1ccncc1C(=O)O | 97.2% (inactive)
O=[N+]([O-])c1ccc(N/N=C(\C(=N/Nc2ccc([N+](=O)[O-])cc2[N+](=O)[O-])c2ccccc2)c2ccccc2)c([N+](=O)[O-])c1 | 36.4% (inactive)
COC(=O)[C@]12CC[C@@H](C)[C@H](C)[C@@H]1C1=CC(=O)[C@@H]3[C@@]4(C)C[C@@H](O)[C@H](O)[C@@]5(C)COC(=C45)C[C@@]3(C)[C@]1(C)CC2 | 39.5% (inactive)
CCC(=O)c1c(C)[nH]c(C)c1C | 82.5% (inactive)
